In PubChem BioAssay AID1159580 (chemical genetic matrix, 2015):
The campaign covered roughly 5,500 compounds. About 2,000 (36%) were called active. Roughly 18% stayed inconclusive and do not appear here. No stated cut-off is given here; in the data, active means normalized growth mostly below about 0.91 (no sharp cut-off); inconclusive means no clear call, values can overlap the other calls; inactive means mostly above about 0.92. This is one part of the list.

Test: chemical genetic growth profiling, strain panel (AID 1159580);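 further: tested at 20 µM; growth read once vehicle control cultures reached saturation at 30 °C; 1 = growth at the plate median or of vehicle wells; lower values mean less growth of the strain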
Settings: growth OD

Measured: normalized growth

Cc1ccc2c(Cl)cc(Cl)c(O)c2n1
inactive: S. cerevisiae deletion strains, locus YAL021C, strain ccr4, hits give low values 0.998 | S. cerevisiae deletion strains, locus YAL026C, strain drs2, hits give low values 1.02 | S. cerevisiae deletion strains, locus YAL030W, strain snc1, hits give low values 1.01 | S. cerevisiae deletion strains, locus YBL061C, strain skt5, hits give low values 1.02 | S. cerevisiae deletion strains, locus YBR009C, strain hhf1, hits give low values 1.02 | S. cerevisiae deletion strains, locus YBR023C, strain chs3, hits give low values 1.02 | S. cerevisiae deletion strains, locus YBR171W, strain sec66, hits give low values 1.04 | S. cerevisiae deletion strains, locus YBR231C, strain swc5, hits give low values 1.03 | S. cerevisiae deletion strains, locus YBR279W, strain paf1, hits give low values 1.02 | S. cerevisiae deletion strains, locus YCL011C, strain gbp2, hits give low values 1.01 | S. cerevisiae deletion strains, locus YCL016C, strain dcc1, hits give low values 1.02 | S. cerevisiae deletion strains, locus YCL069W, strain vba3, hits give low values 1.01 | S. cerevisiae deletion strains, locus YCR088W, strain abp1, hits give low values 1.02 | S. cerevisiae deletion strains, locus YDL005C, strain med2, hits give low values 1.02 | S. cerevisiae deletion strains, locus YDL040C, strain nat1, hits give low values 1.02 | S. cerevisiae deletion strains, locus YDR001C, strain nth1, hits give low values 1.02 | S. cerevisiae deletion strains, locus YDR069C, strain doa4, hits give low values 1.03 | S. cerevisiae deletion strains, locus YDR137W, strain rgp1, hits give low values 1.06 | S. cerevisiae deletion strains, locus YDR159W, strain sac3, hits give low values 1.02 | S. cerevisiae deletion strains, locus YDR195W, strain ref2 0.987 | S. cerevisiae deletion strains, locus YDR297W, strain sur2, hits give low values 1.02 | S. cerevisiae deletion strains, locus YDR334W, strain swr1, hits give low values 1.02 | S. cerevisiae deletion strains, locus YDR335W, strain msn5, hits give low values 1.01 | S. cerevisiae deletion strains, locus YDR392W, strain spt3, hits give low values 1.02 | S. cerevisiae deletion strains, locus YEL003W, strain gim4, hits give low values 1.01 | S. cerevisiae deletion strains, locus YEL037C, strain rad23, hits give low values 1.02 | S. cerevisiae deletion strains, locus YEL061C, strain CIN8 (second series), hits give low values 1.01 | S. cerevisiae deletion strains, locus YER015W, strain faa2, hits give low values 1.01 | S. cerevisiae deletion strains, locus YER016W, strain bim1, hits give low values 1.02 | S. cerevisiae deletion strains, locus YER111C, strain swi4, hits give low values 1.02 | S. cerevisiae deletion strains, locus YER155C, strain BEM2 (second series), hits give low values 1.02 | S. cerevisiae deletion strains, locus YFR010W, strain ubp6, hits give low values 1.01 | S. cerevisiae deletion strains, locus YGL167C, strain pmr1, hits give low values 1.03 | S. cerevisiae deletion strains, locus YGL173C, strain kem1, hits give low values 1.02 | S. cerevisiae deletion strains, locus YGL227W, strain vid30, hits give low values 1.05 | S. cerevisiae deletion strains, locus YGL240W, strain doc1, hits give low values 1.02 | S. cerevisiae deletion strains, locus YGL253W, strain hxk2, hits give low values 1.01 | S. cerevisiae deletion strains, locus YHR013C, strain ard1, hits give low values 1.04 | S. cerevisiae deletion strains, locus YHR027C, strain rpn1, hits give low values 1.02 | S. cerevisiae deletion strains, locus YHR142W, strain chs7, hits give low values 1.03 | S. cerevisiae deletion strains, locus YJL092W, strain hpr5, hits give low values 1.02 | S. cerevisiae deletion strains, locus YJL095W, strain BCK1 (second series), hits give low values 1.04 | S. cerevisiae deletion strains, locus YJL115W, strain asf1, hits give low values 1.03 | S. cerevisiae deletion strains, locus YJL129C, strain trk1, hits give low values 1.02 | S. cerevisiae deletion strains, locus YJL154C, strain vps35, hits give low values 1.02 | S. cerevisiae deletion strains, locus YJL164C, strain tpk1, hits give low values 1.02 | S. cerevisiae deletion strains, locus YJL166W, strain qcr8, hits give low values 1.04 | S. cerevisiae deletion strains, locus YJL187C, strain SWE1, hits give low values 0.999 | S. cerevisiae deletion strains, locus YKL160W, strain elf1, hits give low values 1.02 | S. cerevisiae deletion strains, locus YKR026C, strain gcn3, hits give low values 1.02 | S. cerevisiae deletion strains, locus YKR091W, strain srl3, hits give low values 1.02 | S. cerevisiae deletion strains, locus YLL001W, strain dnm1, hits give low values 1.02 | S. cerevisiae deletion strains, locus YLL026W, hits give low values 0.999 | S. cerevisiae deletion strains, locus YLL041C, strain sdh2, hits give low values 1.03 | S. cerevisiae deletion strains, locus YLR027C, strain aat2, hits give low values 1.02 | S. cerevisiae deletion strains, locus YLR221C, strain rsa3, hits give low values 1.01 | S. cerevisiae deletion strains, locus YLR258W, strain gsy2, hits give low values 1.02 | S. cerevisiae deletion strains, locus YLR262C, strain YPT6 (second series), hits give low values 1 | S. cerevisiae deletion strains, locus YLR320W, strain mms22, hits give low values 1.03 | S. cerevisiae deletion strains, locus YLR342W, strain FKS1, hits give low values 1.05 | S. cerevisiae deletion strains, locus YLR357W, strain rsc2, hits give low values 1.04 | S. cerevisiae deletion strains, locus YLR370C, strain arc18, hits give low values 1.02 | S. cerevisiae deletion strains, locus YLR384C, strain iki3, hits give low values 1.03 | S. cerevisiae deletion strains, locus YML120C, strain ndi1, hits give low values 1 | S. cerevisiae deletion strains, locus YMR058W, strain fet3, hits give low values 1.01 | S. cerevisiae deletion strains, locus YMR125W, strain sto1, hits give low values 1.02 | S. cerevisiae deletion strains, locus YMR129W, hits give low values 1.01 | S. cerevisiae deletion strains, locus YMR205C, strain PFK2, hits give low values 1.02 | S. cerevisiae deletion strains, locus YMR231W, strain pep5, hits give low values 1.02 | S. cerevisiae deletion strains, locus YNL071W, strain lat1, hits give low values 1.01 | S. cerevisiae deletion strains, locus YNL209W, strain ssb2, hits give low values 1.01 | S. cerevisiae deletion strains, locus YNL248C, strain rpa49, hits give low values 1.01 | S. cerevisiae deletion strains, locus YNL322C, strain KRE1 (second series), hits give low values 1.03 | S. cerevisiae deletion strains, locus YNR049C, strain mso1, hits give low values 1.03 | S. cerevisiae deletion strains, locus YOR001W, strain rrp6, hits give low values 1.02 | S. cerevisiae deletion strains, locus YOR070C, strain gyp1, hits give low values 1.03 | S. cerevisiae deletion strains, locus YOR080W, strain dia2, hits give low values 1.02 | S. cerevisiae deletion strains, locus YOR083W, strain WHI5, hits give low values 1.03 | S. cerevisiae deletion strains, locus YOR106W, strain vam3, hits give low values 1.01 | S. cerevisiae deletion strains, locus YOR265W, strain rbl2, hits give low values 1.01 | S. cerevisiae deletion strains, locus YOR270C, strain vph1, hits give low values 1.02 | S. cerevisiae deletion strains, locus YOR290C, strain snf2, hits give low values 1.03 | S. cerevisiae deletion strains, locus YPL051W, strain arl3, hits give low values 1.01 | S. cerevisiae deletion strains, locus YPL078C, strain atp4, hits give low values 1.01 | S. cerevisiae deletion strains, locus YPL106C, strain sse1, hits give low values 1 | S. cerevisiae deletion strains, locus YPL240C, strain hsp82, hits give low values 1.01

C#CCOc1c(Cl)cccc1Cl
inactive: S. cerevisiae deletion strains, locus YAL013W, strain DEP1, hits give low values 0.97 | S. cerevisiae deletion strains, locus YBR229C, strain ROT2, hits give low values 0.989 | S. cerevisiae deletion strains, locus YCL061C, strain MRC1, hits give low values 0.954 | S. cerevisiae deletion strains, locus YDL101C, strain DUN1, hits give low values 0.962 | S. cerevisiae deletion strains, locus YDL134C, strain PPH21, hits give low values 1.01 | S. cerevisiae deletion strains, locus YDR150W, strain NUM1, hits give low values 0.937 | S. cerevisiae deletion strains, locus YEL061C, strain CIN8, hits give low values 1.01 | S. cerevisiae deletion strains, locus YGR078C, strain PAC10, hits give low values 0.992 | S. cerevisiae deletion strains, locus YHR030C, strain SLT2, hits give low values 0.995 | S. cerevisiae deletion strains, locus YHR087W, strain rtc3, hits give low values 1.04 | S. cerevisiae deletion strains, locus YJR043C, strain POL32, hits give low values 0.972 | S. cerevisiae deletion strains, locus YJR075W, strain HOC1, hits give low values 1.03 | S. cerevisiae deletion strains, locus YKL190W, strain CNB1, hits give low values 1.01 | S. cerevisiae deletion strains, locus YLR039C, strain RIC1, hits give low values 0.872 | S. cerevisiae deletion strains, locus YLR058C, strain SHM2 (second series), hits give low values 1.01 | S. cerevisiae deletion strains, locus YLR085C, strain ARP6, hits give low values 0.966 | S. cerevisiae deletion strains, locus YLR262C, strain YPT6, hits give low values 0.838 | S. cerevisiae deletion strains, locus YML094W, strain GIM5, hits give low values 0.987 | S. cerevisiae deletion strains, locus YMR219W, strain ESC1, hits give low values 0.995 | S. cerevisiae deletion strains, locus YMR263W, strain SAP30, hits give low values 0.998 | S. cerevisiae deletion strains, locus YNL153C, strain GIM3, hits give low values 0.982 | S. cerevisiae deletion strains, locus YNL298W, strain CLA4 (second series), hits give low values 0.982 | S. cerevisiae deletion strains, locus YNL322C, strain KRE1, hits give low values 0.986 | S. cerevisiae deletion strains, locus YNR030W, strain Alg12, hits give low values 1.01 | S. cerevisiae deletion strains, locus YPL055C, strain LGE1, hits give low values 0.985 | S. cerevisiae deletion strains, locus YPL241C, strain CIN2, hits give low values 0.989 | S. cerevisiae deletion strains, locus YPR135W, strain CTF4, hits give low values 0.998 | S. cerevisiae strains, strain wild type, hits give low values 0.999
